Tests used:
Assay in all cases: DAPPL (digital affinity profiling via proximity ligation, sequencing); 10 mM Tris-HCl pH 7.5, 50 mM NaCl, 1 mM DTT, 4% glycerol, room temperature, 30 min; GST-TFs on glutathione beads, 16-mer random dsDNA library, 0.1% formaldehyde crosslink after washing; high values mean tight binding
FEV = target: T1, FEV (Homo sapiens, UniProt Q99581 1-238); conditions: protein: recombinant; tags: N-terminal GST; dsDNA, one strand shown
T1 sequence: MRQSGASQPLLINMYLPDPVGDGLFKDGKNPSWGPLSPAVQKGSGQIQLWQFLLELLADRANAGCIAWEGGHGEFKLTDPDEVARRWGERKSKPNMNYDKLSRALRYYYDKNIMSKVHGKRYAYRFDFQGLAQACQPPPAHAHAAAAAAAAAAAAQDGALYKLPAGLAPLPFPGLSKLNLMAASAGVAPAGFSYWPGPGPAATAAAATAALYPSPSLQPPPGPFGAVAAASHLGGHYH
Method in brief: (§1)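 Each value of binding signal is a hexamer's read frequency for a factor divided by the same hexamer's frequency in the tag-only sample. Barcoded, bead-captured GST fusions of human transcription factors made in yeast were pooled with that sample and incubated with 200 nmole of a random double-stranded 16-mer DNA library in Tris/NaCl/DTT/glycerol buffer at room temperature for 30 min. Washing, 0.1% formaldehyde crosslinking, proximity ligation, PCR and Illumina NextSeq500 sequencing followed.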

ETV5 = ETV5 (Homo sapiens, UniProt P41161 1-510); conditions: protein: recombinant; tags: N-terminal GST; dsDNA, one strand shown
Sequence of ETV5 (P41161 whole entry): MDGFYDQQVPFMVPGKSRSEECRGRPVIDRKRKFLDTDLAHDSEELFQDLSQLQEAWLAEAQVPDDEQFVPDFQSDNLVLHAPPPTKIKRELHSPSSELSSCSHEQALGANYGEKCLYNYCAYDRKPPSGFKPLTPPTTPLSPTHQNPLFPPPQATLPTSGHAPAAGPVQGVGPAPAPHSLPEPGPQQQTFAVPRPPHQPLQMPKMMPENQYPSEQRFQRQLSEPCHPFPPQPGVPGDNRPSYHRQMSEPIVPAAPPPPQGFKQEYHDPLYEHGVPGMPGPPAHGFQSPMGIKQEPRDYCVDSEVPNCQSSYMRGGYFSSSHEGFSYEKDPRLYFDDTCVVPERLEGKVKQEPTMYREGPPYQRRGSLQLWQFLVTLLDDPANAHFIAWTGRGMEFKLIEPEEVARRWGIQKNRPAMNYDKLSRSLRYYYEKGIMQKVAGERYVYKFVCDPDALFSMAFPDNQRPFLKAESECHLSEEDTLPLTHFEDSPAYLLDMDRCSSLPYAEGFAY
Method in brief: as §1

HSF1 = HSF1 (Homo sapiens, UniProt Q00613 1-529); conditions: protein: recombinant; tags: N-terminal GST; chain copies: 3; dsDNA, one strand shown
Sequence of HSF1 (Q00613 whole entry): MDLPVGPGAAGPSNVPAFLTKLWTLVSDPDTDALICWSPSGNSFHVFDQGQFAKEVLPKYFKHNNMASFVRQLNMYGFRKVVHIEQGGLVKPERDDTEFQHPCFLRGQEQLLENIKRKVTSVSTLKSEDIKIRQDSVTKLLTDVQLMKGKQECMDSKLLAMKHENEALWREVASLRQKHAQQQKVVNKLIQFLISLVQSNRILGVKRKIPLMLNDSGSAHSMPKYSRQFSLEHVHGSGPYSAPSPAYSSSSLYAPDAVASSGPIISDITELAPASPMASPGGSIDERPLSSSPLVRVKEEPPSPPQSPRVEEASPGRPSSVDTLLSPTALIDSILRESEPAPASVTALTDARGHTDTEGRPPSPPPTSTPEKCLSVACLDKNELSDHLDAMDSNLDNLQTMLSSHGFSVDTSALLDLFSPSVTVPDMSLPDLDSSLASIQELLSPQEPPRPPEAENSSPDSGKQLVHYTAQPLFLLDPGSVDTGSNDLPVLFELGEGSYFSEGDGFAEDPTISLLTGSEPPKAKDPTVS
Method in brief: as §1

SPIC = target: T2, SPIC (Homo sapiens, UniProt Q8N5J4 1-248); conditions: protein: recombinant; tags: N-terminal GST; dsDNA, one strand shown
T2 sequence: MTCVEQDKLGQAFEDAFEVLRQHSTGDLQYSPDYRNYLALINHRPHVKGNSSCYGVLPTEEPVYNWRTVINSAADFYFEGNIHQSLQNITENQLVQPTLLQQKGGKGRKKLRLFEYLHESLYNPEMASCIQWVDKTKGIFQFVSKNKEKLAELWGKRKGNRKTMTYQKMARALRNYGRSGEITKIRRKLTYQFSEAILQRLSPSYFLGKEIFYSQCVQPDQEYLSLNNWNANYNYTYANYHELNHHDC
Method in brief: as §1

ELF4 = ELF4 (Homo sapiens, UniProt Q99607 1-663); conditions: protein: recombinant; tags: N-terminal GST; dsDNA, one strand shown
Sequence of ELF4 (Q99607 whole entry): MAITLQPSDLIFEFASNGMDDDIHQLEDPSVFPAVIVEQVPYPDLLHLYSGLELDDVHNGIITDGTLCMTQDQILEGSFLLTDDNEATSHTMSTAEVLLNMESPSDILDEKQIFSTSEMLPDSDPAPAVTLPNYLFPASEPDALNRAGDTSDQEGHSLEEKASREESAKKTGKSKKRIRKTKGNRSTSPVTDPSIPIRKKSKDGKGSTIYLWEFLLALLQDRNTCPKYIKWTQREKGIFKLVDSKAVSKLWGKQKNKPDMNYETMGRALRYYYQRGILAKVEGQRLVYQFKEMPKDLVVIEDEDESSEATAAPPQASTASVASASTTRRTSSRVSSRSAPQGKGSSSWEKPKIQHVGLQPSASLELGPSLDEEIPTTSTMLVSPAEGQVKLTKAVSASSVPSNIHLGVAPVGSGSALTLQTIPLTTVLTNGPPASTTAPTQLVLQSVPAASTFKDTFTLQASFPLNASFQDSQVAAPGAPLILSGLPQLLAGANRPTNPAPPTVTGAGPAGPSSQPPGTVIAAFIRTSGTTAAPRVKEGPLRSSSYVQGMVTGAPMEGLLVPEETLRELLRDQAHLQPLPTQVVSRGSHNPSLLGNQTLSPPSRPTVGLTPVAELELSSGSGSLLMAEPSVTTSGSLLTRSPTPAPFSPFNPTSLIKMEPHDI
Method in brief: as §1

ELK4 = target: T3, ELK4 (Homo sapiens, UniProt P28324-2 1-405); conditions: protein: recombinant; tags: N-terminal GST; dsDNA, one strand shown
T3 sequence: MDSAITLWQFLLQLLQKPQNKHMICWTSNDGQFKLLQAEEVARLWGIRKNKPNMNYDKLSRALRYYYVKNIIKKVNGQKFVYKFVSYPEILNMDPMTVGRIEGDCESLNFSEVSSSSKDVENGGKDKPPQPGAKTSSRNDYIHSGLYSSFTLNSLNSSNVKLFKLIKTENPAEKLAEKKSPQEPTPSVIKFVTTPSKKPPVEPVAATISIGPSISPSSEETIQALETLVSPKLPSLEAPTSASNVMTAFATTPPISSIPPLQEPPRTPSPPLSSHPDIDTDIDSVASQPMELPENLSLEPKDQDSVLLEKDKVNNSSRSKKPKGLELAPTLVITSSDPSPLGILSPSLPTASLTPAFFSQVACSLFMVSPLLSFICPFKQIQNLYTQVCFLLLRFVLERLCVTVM
Method in brief: as §1

ETV2 = target: T4, ETV2 (Homo sapiens, UniProt O00321 1-342); conditions: protein: recombinant; tags: N-terminal GST; dsDNA, one strand shown
T4 sequence: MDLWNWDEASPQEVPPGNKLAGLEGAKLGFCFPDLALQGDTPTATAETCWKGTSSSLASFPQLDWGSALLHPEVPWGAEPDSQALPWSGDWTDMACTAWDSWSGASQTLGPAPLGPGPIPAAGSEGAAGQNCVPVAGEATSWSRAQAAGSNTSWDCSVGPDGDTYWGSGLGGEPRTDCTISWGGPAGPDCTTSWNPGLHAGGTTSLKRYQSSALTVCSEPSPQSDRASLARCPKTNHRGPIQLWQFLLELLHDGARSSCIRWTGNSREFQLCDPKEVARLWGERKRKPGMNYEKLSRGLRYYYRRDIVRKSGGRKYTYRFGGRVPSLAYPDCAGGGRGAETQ
Method in brief: as §1

ELF3 = target: T5, ELF3 (Homo sapiens, UniProt P78545 1-371); conditions: protein: recombinant; tags: N-terminal GST; dsDNA, one strand shown
T5 sequence: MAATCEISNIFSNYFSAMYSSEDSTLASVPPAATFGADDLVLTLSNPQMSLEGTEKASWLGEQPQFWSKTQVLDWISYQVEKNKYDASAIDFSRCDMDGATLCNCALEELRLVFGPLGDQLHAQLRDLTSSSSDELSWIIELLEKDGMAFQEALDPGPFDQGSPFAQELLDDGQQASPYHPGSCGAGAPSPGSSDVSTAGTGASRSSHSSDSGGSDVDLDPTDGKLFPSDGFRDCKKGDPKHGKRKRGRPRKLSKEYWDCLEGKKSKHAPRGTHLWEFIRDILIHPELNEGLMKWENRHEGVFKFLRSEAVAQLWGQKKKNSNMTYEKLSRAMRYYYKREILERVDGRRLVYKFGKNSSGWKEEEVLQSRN
Method in brief: as §1

CRX = CRX (Homo sapiens, UniProt O43186 1-299); conditions: protein: recombinant; tags: N-terminal GST; dsDNA, one strand shown
Sequence of CRX (O43186 whole entry): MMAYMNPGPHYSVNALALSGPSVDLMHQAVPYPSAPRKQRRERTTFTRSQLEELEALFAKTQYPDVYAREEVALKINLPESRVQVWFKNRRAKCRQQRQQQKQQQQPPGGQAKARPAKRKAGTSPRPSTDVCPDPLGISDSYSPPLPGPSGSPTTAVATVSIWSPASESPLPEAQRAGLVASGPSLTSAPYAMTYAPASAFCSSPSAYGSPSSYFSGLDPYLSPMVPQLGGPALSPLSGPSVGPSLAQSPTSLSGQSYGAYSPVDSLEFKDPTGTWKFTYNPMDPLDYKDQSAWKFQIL
Method in brief: as §1

ETV1 = ETV1 (Homo sapiens, UniProt P50549 1-477); conditions: protein: recombinant; tags: N-terminal GST; dsDNA, one strand shown
Sequence of ETV1 (P50549 whole entry): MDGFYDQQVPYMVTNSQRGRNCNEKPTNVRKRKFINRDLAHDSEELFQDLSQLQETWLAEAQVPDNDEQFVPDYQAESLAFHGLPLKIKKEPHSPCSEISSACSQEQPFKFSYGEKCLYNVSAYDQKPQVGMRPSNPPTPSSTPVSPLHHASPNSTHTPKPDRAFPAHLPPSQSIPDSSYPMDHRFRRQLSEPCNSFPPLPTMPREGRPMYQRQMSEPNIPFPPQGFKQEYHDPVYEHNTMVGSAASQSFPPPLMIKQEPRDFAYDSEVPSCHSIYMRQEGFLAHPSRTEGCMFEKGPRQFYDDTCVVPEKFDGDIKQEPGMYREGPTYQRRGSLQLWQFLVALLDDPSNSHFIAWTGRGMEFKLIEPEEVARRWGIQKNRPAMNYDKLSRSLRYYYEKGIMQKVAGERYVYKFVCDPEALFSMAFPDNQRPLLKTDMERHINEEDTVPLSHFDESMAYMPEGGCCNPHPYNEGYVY
Method in brief: as §1

Row | Sequence | binding signal (FEV) | binding signal (ETV5) | binding signal (HSF1) | binding signal (SPIC) | binding signal (ELF4) | binding signal (ELK4) | binding signal (ETV2) | binding signal (ELF3) | binding signal (CRX) | binding signal (ETV1)
1 | CGATTT | 1.22 fold enrichment (6-mer frequency, TF over GST control) | 1.23 fold enrichment (6-mer frequency, TF over GST control) | 1.38 fold enrichment (6-mer frequency, TF over GST control) | 1.22 fold enrichment (6-mer frequency, TF over GST control) | 1.19 fold enrichment (6-mer frequency, TF over GST control) | 1.14 fold enrichment (6-mer frequency, TF over GST control) | 1.13 fold enrichment (6-mer frequency, TF over GST control) | 1.23 fold enrichment (6-mer frequency, TF over GST control) | 1.58 fold enrichment (6-mer frequency, TF over GST control) | 1.17 fold enrichment (6-mer frequency, TF over GST control)
2 | TTGACT | 1.15 fold enrichment (6-mer frequency, TF over GST control) | 1.13 fold enrichment (6-mer frequency, TF over GST control) | 1.12 fold enrichment (6-mer frequency, TF over GST control) | 1.15 fold enrichment (6-mer frequency, TF over GST control) | 1.21 fold enrichment (6-mer frequency, TF over GST control) | 1.3 fold enrichment (6-mer frequency, TF over GST control) | 1.27 fold enrichment (6-mer frequency, TF over GST control) | 1.15 fold enrichment (6-mer frequency, TF over GST control) | 1.09 fold enrichment (6-mer frequency, TF over GST control) | 1.18 fold enrichment (6-mer frequency, TF over GST control)
3 | ATCTCT | 1.29 fold enrichment (6-mer frequency, TF over GST control) | 1.29 fold enrichment (6-mer frequency, TF over GST control) | 1.63 fold enrichment (6-mer frequency, TF over GST control) | 1.45 fold enrichment (6-mer frequency, TF over GST control) | 1.26 fold enrichment (6-mer frequency, TF over GST control) | 1.44 fold enrichment (6-mer frequency, TF over GST control) | 1.33 fold enrichment (6-mer frequency, TF over GST control) | 1.26 fold enrichment (6-mer frequency, TF over GST control) | 1.85 fold enrichment (6-mer frequency, TF over GST control) | 1.23 fold enrichment (6-mer frequency, TF over GST control)
4 | TTAACC | 1.29 fold enrichment (6-mer frequency, TF over GST control) | 1.22 fold enrichment (6-mer frequency, TF over GST control) | 1.8 fold enrichment (6-mer frequency, TF over GST control) | 1.26 fold enrichment (6-mer frequency, TF over GST control) | 1.32 fold enrichment (6-mer frequency, TF over GST control) | 1.31 fold enrichment (6-mer frequency, TF over GST control) | 1.36 fold enrichment (6-mer frequency, TF over GST control) | 1.27 fold enrichment (6-mer frequency, TF over GST control) | 2.67 fold enrichment (6-mer frequency, TF over GST control) | 1.28 fold enrichment (6-mer frequency, TF over GST control)
5 | CGACTC | 1.42 fold enrichment (6-mer frequency, TF over GST control) | 1.44 fold enrichment (6-mer frequency, TF over GST control) | 1.37 fold enrichment (6-mer frequency, TF over GST control) | 1.64 fold enrichment (6-mer frequency, TF over GST control) | 1.41 fold enrichment (6-mer frequency, TF over GST control) | 1.35 fold enrichment (6-mer frequency, TF over GST control) | 1.34 fold enrichment (6-mer frequency, TF over GST control) | 1.25 fold enrichment (6-mer frequency, TF over GST control) | 1.31 fold enrichment (6-mer frequency, TF over GST control) | 1.41 fold enrichment (6-mer frequency, TF over GST control)
6 | ATTTTG | 1.15 fold enrichment (6-mer frequency, TF over GST control) | 1.28 fold enrichment (6-mer frequency, TF over GST control) | 1.28 fold enrichment (6-mer frequency, TF over GST control) | 1.09 fold enrichment (6-mer frequency, TF over GST control) | 1.25 fold enrichment (6-mer frequency, TF over GST control) | 1.31 fold enrichment (6-mer frequency, TF over GST control) | 1.33 fold enrichment (6-mer frequency, TF over GST control) | 1.31 fold enrichment (6-mer frequency, TF over GST control) | 1.32 fold enrichment (6-mer frequency, TF over GST control) | 1.31 fold enrichment (6-mer frequency, TF over GST control)
7 | GATGTT | 1.22 fold enrichment (6-mer frequency, TF over GST control) | 1.31 fold enrichment (6-mer frequency, TF over GST control) | 1.18 fold enrichment (6-mer frequency, TF over GST control) | 1.39 fold enrichment (6-mer frequency, TF over GST control) | 1.22 fold enrichment (6-mer frequency, TF over GST control) | 1.16 fold enrichment (6-mer frequency, TF over GST control) | 1.21 fold enrichment (6-mer frequency, TF over GST control) | 1.22 fold enrichment (6-mer frequency, TF over GST control) | 1.08 fold enrichment (6-mer frequency, TF over GST control) | 1.25 fold enrichment (6-mer frequency, TF over GST control)

From PMC7862700, “An all-to-all approach to the identification of sequence-specific readers for epigenetic DNA modifications on cytosine”
